PTEN del growth – growth suppression of PTEN-null HCT116, primary screen, cell-based, CellTiter-Glo; AID 827, 2007; HCT116 PTEN-null viability, 60 h; stronger effect = lower value; viability, % at 10 µM; 140,000 tested, 1.2% active;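 active = viability at or below a set limit, 4 SD under the median of all tested compounds, cut at about 3.7% in these data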;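 note: PTEN knockout HCT116 line with beta catenin targeted HCT116 as companion control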
bCat KO growth – primary screen for growth suppressors in beta-catenin knockout HCT116 cells (colon tumor, human); HCT116 beta-catenin knockout viability, CellTiter-Glo, 60 h; stronger effect = lower value; viability, % at 10 µM; 140,000 tested, 1.5% active;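 active = viability at or under a set limit, the compound median less 4 SD, cut at about 6% in these data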;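 note: 0% = Hyamine 1622 control at 20 µM and 100% = untreated cell control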
Insulin prom inh – inhibitors of insulin promoter-driven GFP, primary screen, imaging, TRM-6 cells (human fetal islet line), eGFP reporter, cell count; 130,000 tested, 0.9% active; inhibition, % at 2 µM; AID 1273, 2008; reporter expression induced with tamoxifen;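 active = inhibition above the mean plus 3 SD, with well images judged a real hit on visual review, cut at about 60% in these data, passing the limit was not always enough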
ROMK primary – ROMK potassium channel modulators, primary screen, cell-based, thallium flux, MLSMR library | B-score at 10 µM | 130,000 tested, 2% active | ATP-sensitive inward rectifier potassium channel 1 (Homo sapiens), P48048 | Tet-inducible ROMK, thallium flux fluorescence; actives lie on both sides;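 active = signal ratio slope over the read window, or its plate-corrected B-score, at least 3 SD from the plate mean, either direction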;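 note: B-score of the F/F0 ratio slope over 7 to 12 s after thallium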
L major viab – Leishmania major promastigote growth inhibition, primary screen; Leishmania major promastigotes, resazurin fluorescence viability; AID 1063, 2008; inhibition, % at 10 µM; 200,000 tested, 9% active; in the data active = inhibition above about 50%;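 note: promastigotes grown with compound for 44 hours at 28 °C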
p97 inhibitor – inhibitors of human p97 ATPase, primary screen, biochemical. Transitional endoplasmic reticulum ATPase (Homo sapiens), P55072. recombinant p97 ATPase, Kinase-Glo ATP luminescence, 3 h. inhibition, % at 8 µM. 220,000 tested, 0.42% active. AID 1481, 2009; in the data active = inhibition above about 15%;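 note: 0% = DMSO vehicle and 100% = wells lacking enzyme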
Target sequence (P55072 whole entry, looked up): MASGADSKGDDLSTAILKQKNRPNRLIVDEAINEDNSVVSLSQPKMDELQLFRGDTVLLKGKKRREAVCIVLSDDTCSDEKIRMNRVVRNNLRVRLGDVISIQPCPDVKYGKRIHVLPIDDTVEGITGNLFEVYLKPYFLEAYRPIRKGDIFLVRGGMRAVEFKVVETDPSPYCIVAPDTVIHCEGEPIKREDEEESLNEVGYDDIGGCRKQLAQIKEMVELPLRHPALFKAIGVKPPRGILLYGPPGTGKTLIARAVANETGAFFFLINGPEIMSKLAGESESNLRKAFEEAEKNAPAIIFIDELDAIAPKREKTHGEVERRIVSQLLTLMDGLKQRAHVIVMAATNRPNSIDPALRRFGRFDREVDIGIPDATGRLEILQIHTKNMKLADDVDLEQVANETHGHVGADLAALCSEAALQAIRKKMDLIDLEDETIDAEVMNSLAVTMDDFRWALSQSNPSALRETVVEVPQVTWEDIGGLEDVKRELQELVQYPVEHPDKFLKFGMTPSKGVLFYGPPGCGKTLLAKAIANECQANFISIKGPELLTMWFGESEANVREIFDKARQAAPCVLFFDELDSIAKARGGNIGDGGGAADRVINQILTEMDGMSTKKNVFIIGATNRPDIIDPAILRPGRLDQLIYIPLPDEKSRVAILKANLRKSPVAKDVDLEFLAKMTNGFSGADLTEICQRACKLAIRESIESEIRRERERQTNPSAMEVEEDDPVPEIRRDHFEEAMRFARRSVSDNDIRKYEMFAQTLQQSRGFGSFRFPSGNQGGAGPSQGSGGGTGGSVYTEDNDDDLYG
* hit, by the source's call; ? = inconclusive; · = no result shown. Hits are enriched below; roughly 10% of the tested compounds scored in any of these assays.

SMILES	PTEN del growth	bCat KO growth	Insulin prom inh	ROMK primary	L major viab	p97 inhibitor
CCOc1ccc(S(=O)(=O)N(C(=O)c2ccco2)c2cc3sc(=O)oc3c3ccccc23)cc1	52.7	50.9	-15.4	0.771	96.8*	2.5
NC(=O)/C=C\C(=O)Nc1cccc(C(F)(F)F)c1	73.1	81.2	36.7	·	95.8*	11.8
O=Cc1cc2ccccc2nc1SCCCF	·	·	14.3	0.913	58.2*	3.5
Cc1nc2ccccc2c2c(N)c3ccccc3n12	·	·	·	-1.19	51.0*	-0.8
O=C(Nc1cccc(C(F)(F)F)c1)c1cccnc1	98.7	101.0	20.0	·	0.6	-1.3
Cc1ccc(C(=O)OCn2ncc(Cl)c(Cl)c2=O)cc1	1.2*	1.0*	-193.6	·	100.6*	6.2
CCOC(=O)c1sc2ccccc2c1NC(=O)c1coc2ccccc2c1=O	91.9	90.2	-2.0	·	58.2*	2.5
O=[N+]([O-])c1ccc(Nc2nc(N/N=C\c3ccc4c(c3)OCO4)nc(N3CCCCC3)n2)cc1	61.6	74.2	21.4	·	99.8*	8.9
COc1cc(C(=O)Nc2ccc(S(=O)(=O)N3CCCCC3C)cc2)cc(OC)c1OC (stereo unspecified)	75.3	67.0	·	·	19.5	-9.1
O=C(Nc1nc2cc3c(cc2s1)OCCO3)c1ccncc1	·	·	·	0.904	95.5*	-5.5
Cc1ccnc(NC(=O)CCc2c(C)nc3ncnn3c2C)c1	105.6	101.0	0.0	·	-6.4	-2.2
COc1ccc2nc(Nc3nc(C)c(CCC(C)C)c(=O)[nH]3)nc(C)c2c1	63.5	58.2	7.7	·	99.2*	-0.2
Cc1[nH]c2ccccc2c1/C=N/NC(=O)CCC(=O)NCc1ccccc1	·	·	·	·	-3.7	6.6
CC(=O)Nc1ccc(S(=O)(=O)N(C)c2ccccc2)cc1	85.7	84.2	-25.0	·	0.7	7.7
COc1ccc(C(=O)C2CCCN(Cc3ccc4nonc4c3)C2)cc1OC (stereo unspecified)	·	·	·	0.0414	88.9*	-2.6
COc1ccc(/C=C/C(=O)c2ccccc2O)cc1CN1CCOCC1	74.5	80.5	8.5	-0.0945	23.9	-9.2
CCC(/C=N/NC(=O)CCCCC(=O)N/N=C/C(CC)CC)CC	107.7	90.8	-7.9	0.441	-6.9	-0.4
CCCCn1nnc(NC(=O)c2ccc(-c3cccc([N+](=O)[O-])c3)o2)n1	·	·	·	0.014	55.6*	2.1
COc1ccc2o/c(=N\O)c(C(=O)Nc3ccc(C)cc3)cc2c1	·	·	42.9	0.711	50.1*	1.5
O=C(Cn1nnc(-c2ccccc2Cl)n1)N1CCN(S(=O)(=O)c2ccc(Cl)cc2)CC1	71.8	82.6	-71.4	·	98.7*	-0.6
Cc1ccccc1Nc1nnc(SCC(=O)NC(=O)Nc2ccc3c(c2)OCCO3)s1	19.6	34.2	-11.1	-0.173	59.6*	-2.5
S=c1[nH]cnc2sc(Nc3ccccc3)nc12	·	·	·	·	·	7.1
O=C(NC(=S)NCCCN1CCOCC1)c1ccc(Br)cc1	·	·	7.7	0.363	85.6*	-9.3
NC(=S)NNc1ccc(Cl)c(Cl)c1	·	·	·	-0.252	·	-1.6
O=C(NC(c1ccccc1)c1cc(Cl)c2cccnc2c1O)c1cccnc1 (stereo unspecified)	8.5	6.4	·	0.00119	98.0*	2.2
SMILES	PTEN del growth	bCat KO growth	Insulin prom inh	ROMK primary	L major viab	p97 inhibitor
CCOC(=O)C1=C(C)N=c2s/c(=C\c3ccncc3)c(=O)n2C1c1ccc2c(c1)OCO2 (stereo unspecified)	9.9	12.9	0.0	·	99.0*	-0.5
O=C(Nc1cccc2oc(=O)ccc12)c1ccc([N+](=O)[O-])cc1[N+](=O)[O-]	31.1	18.6	0.0	-0.768	97.5*	2.4
Cc1ccc(C(CC(=O)NCCCN(C)C)c2ccc(OC(C)C)cc2)cc1 (stereo unspecified)	·	·	·	·	·	-4.1
O=Cc1ccc(OCC(=O)Nc2ccccc2C(F)(F)F)cc1	·	·	·	0.203	0.5	-4.2
Nc1[nH]ncc1-c1ccccc1	·	·	2.7	-0.385	3.5	3.0
O=C(NC(=S)Nc1ccccn1)c1cccc([N+](=O)[O-])c1	·	·	·	-1.52	·	3.1
CN1CCN(NC(=O)CN2C(=O)S/C(=C\c3c(Cl)cccc3Cl)C2=O)CC1	·	·	·	-0.378	-4.2	6.1
CSC1=NC(C)(C)C=C(/C=C/c2ccc(Cl)cc2)N1	·	·	·	0.125	100.4*	-0.3
CCN(CC)S(=O)(=O)c1ccc(NC(=O)COC(=O)c2ccc(NC(=O)CC#N)cc2)cc1	·	·	·	-1.05	-1.3	-0.3
COc1ccc(CNc2ncccn2)cc1OC	·	·	47.4	0.567	-8.1	3.0
O=C(OCc1csc(-c2ccccc2)n1)c1ccccc1O	·	·	·	-0.279	-11.2	0.3
CCn1ccnc1CN(C)Cc1cn(-c2ccc(C)cc2)nc1-c1ccc(F)cc1	·	·	10.0	-0.373	100.0*	-3.8
CN1/C(=C\C(=O)C[n+]2ccc3ccccc3c2)C(C)(C)c2ccccc21	·	·	-407.1	0.342	99.9*	4.5
CNC(=O)c1ccc(-c2ccc(Cl)c(Cl)c2)s1	·	·	·	-0.197	56.1*	4.2
CCc1ccc(CNCc2ccc(OCC(O)CN(C)Cc3ccccc3)cc2)nc1 (stereo unspecified)	·	·	·	·	85.5*	-1.9
Cc1ccc(C)c(NC(=S)c2ccc3ccccc3n2)c1	78.6	78.1	35.5	1.25	-1.8	-1.7
Cc1ccc([C@H]2C(C#N)=C(N)Oc3cc(C)oc(=O)c32)o1	·	·	·	1.97	100.0*	5.7
C/C(=N/OC(=O)c1ccc(C(F)(F)F)cc1)c1oc(C)nc1C	·	·	·	·	·	-3.4
CC(Cc1cccs1)NC(=S)Nc1ccccc1 (stereo unspecified)	84.0	98.6	-4.0	-0.434	59.9*	0.9
CC(=O)Nc1ccc(N2C(=O)CSC2c2cccc([N+](=O)[O-])c2)cc1 (stereo unspecified)	·	·	·	-0.461	0.0	4.4
C=CCn1c(C)cc(-c2csc(NC)n2)c1C	·	·	-66.7	-1.19	96.1*	0.4
Fc1ccc(-n2c(CN3CCCCC3)n[nH]c2=S)cc1	·	·	-19.1	0.761	-5.4	-0.9
O=C(CN1CCN(Cc2ccc(Cl)cc2)CC1)N/N=C/C=C/c1ccccc1[N+](=O)[O-]	79.0	73.5	?	-0.497	9.2	-8.6
CCN(CC)S(=O)(=O)c1ccc(C(=O)N(c2ccc(C)cc2)C2C=CS(=O)(=O)C2)cc1 (stereo unspecified)	·	·	·	-0.229	4.0	-1.2
COc1ccc(C(=O)C2CCCN(Cc3ccc4nonc4c3)C2)c(OC)c1 (stereo unspecified)	·	·	·	-1.32	88.4*	2.3
COc1cc(/C=N/NC(=O)CN(CCc2ccccc2)S(=O)(=O)c2ccc(NC(C)=O)cc2)cc(OC)c1OC	67.7	74.7	-13.2	-0.0348	59.9*	-0.1

Source: PubChem
